Data taken from ChEMBL document CHEMBL3433997, “St. Jude Leishmania screening dataset” (2016).

How the values were obtained:
Format in all cases: functional
[1] = target: Solute carrier family 2, facilitated glucose transporter member 1 (Homo sapiens) (UniProt P11166); assay: ST_JUDE_LEISH: Cytotoxicity at 2uM final concentration against transgenic Leishmania Mexicana promastigotes LmGLUT1 that are glucose transport deficient and complemented with the human glucose transporter GLUT1. Activity is measured by DNA content using SYBR green in vitro
Chain of Solute carrier family 2, facilitated glucose transporter member 1 (Homo sapiens) (P11166 whole entry): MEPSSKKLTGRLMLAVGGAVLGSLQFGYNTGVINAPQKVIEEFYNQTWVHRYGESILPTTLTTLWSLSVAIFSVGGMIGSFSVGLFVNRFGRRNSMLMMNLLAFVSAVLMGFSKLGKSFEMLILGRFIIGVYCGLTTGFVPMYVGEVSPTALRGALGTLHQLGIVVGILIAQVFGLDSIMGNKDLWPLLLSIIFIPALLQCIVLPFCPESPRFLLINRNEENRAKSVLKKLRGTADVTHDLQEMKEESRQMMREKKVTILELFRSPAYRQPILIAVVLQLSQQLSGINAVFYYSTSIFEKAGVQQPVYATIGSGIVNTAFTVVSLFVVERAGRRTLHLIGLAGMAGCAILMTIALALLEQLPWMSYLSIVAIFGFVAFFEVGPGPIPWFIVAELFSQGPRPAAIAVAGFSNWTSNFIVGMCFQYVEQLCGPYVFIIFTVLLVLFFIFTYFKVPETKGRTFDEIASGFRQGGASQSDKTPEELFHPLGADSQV

[2] = target: Hexose transporter 1 (Plasmodium falciparum) (UniProt O97467); assay: ST_JUDE_LEISH: Cytotoxicity at 2uM final concentration against transgenic Leishmania Mexicana promastigotes LmPfHT that are glucose transport deficient and complemented with the Plasmodium falciparum hexose transporter. Activity is measured by DNA content using SYBR green in vitro
[3] = target: Glucose transporter (Leishmania mexicana) (UniProt O61059); assay: ST_JUDE_LEISH: Cytotoxicity at 2uM final concentration against transgenic Leishmania Mexicana promastigotes LmGT2 that are glucose transport deficient and complemented with the L. Mexicana glucose transporter 2. Activity is measured by DNA content using SYBR green in vitro

| SMILES | inhibition [1] [%] | inhibition [2] [%] | inhibition [3] [%] |
| --- | --- | --- | --- |
| Cc1ccc(C2CCN(CCCCNC(=O)c3ccc(NC(=O)c4ccc(Cl)cc4)cc3)CC2)c(C)c1 | -0.93 | -0.75 | -0.85 |
| O=C(NCc1cccc(C(F)(F)F)c1)c1ccc(CNC(=O)c2ccc(O)c(-c3ccc(Cl)c(Cl)c3)c2)cc1 | 5.02 | 2.57 | 3.47 |
| O=C(Nc1ccc(Cl)c(Cl)c1)N[C@H]1CCN(CCCCCNC(=O)C2CC2c2ccc(Cl)c(Cl)c2)C1 (some centres undefined) | 12.3 | 8.71 | 10.6 |
| Fc1cc(CN2CCCC2)ccc1OCCCN1CCN(c2cccc(Cl)c2Cl)CC1 | 4.56 | 5.47 | 4.5 |
| COc1ccc(C2CC(c3ccccc3O)=NN2C(=O)c2ccco2)cc1OC (centres undefined) | 0.86 | 1.48 | -2.92 |
| O=C(/C=C/c1ccc(Cl)c(Cl)c1)NCCCCCN1CCC(NC(=O)c2cc(Cl)ccc2F)CC1 | 2.96 | 1.12 | -0.02 |
| CCCCCCN(CCCCCC)CC(O)c1cc(-c2ccc(Cl)cc2)nc2c(C)cc(C)cc12 (centres undefined) | 8.61 | 6.85 | 8.75 |
| O=C(Nc1ccc(-c2cccc(-c3nc4cc(F)ccc4[nH]3)c2)cc1)Nc1ccsc1 | 5.02 | 6.71 | 0.78 |
| CS(=O)(=O)c1ccc(CNCc2ccc(-c3cccc(-c4nc5cc(C(F)(F)F)ccc5[nH]4)c3)cc2)cc1 | 3.2 | 3.79 | 1.5 |
| FC(F)(F)c1ccc2c(NCCc3ccccc3)ccnc2c1 | 4.24 | 5.12 | 3.79 |
| COc1ccc(CN(C)CCCc2ccc(NC(=O)c3cccc4c(O)c5ccccc5nc34)cc2)cc1OC | 6.56 | 3.71 | 1.93 |
| CC(=O)Nc1cccc(NC(=O)CSc2ccc(-c3nc4ccccc4[nH]3)cn2)c1 | 0.84 | -0.63 | -0.27 |
| Oc1ccc(CCNc2nc(NCc3ccc4cc(Cl)ccc4c3)nc(N3CCNCC3)n2)cc1 | -0.16 | 1.41 | 0.67 |
| COc1cc(Cc2cnc(N)nc2N)cc(OCCCCc2nnn[nH]2)c1OC | -0.47 | 1.16 | -0.95 |
| CC(C)c1ccc(N2CCN(CCCCNC(=O)c3ccc(NC(=O)c4cc(Cl)cc(Cl)c4)cc3)CC2)cc1 | -0.22 | 1.11 | 1.9 |
| Oc1ccc2ccccc2c1CNCC1CCCCC1 | 0.28 | 3.31 | 2.73 |
| CN1CCCN(c2ccnc3cc4c(cc23)N(C(=O)c2ccc(Cl)cc2Cl)CC4)CC1 | -0.4 | 2.07 | 0.94 |
| N=C(N)NC(=O)Nc1cc(Br)c(Cl)c(C(F)(F)F)c1 | 4.79 | 3.32 | 0.66 |
| Cn1c(CN2CCC(N3CCc4cc(NC(=O)c5ccco5)ccc43)C2)cc2ccccc21 (centres undefined) | 5.51 | 4.84 | 5.36 |
| NCCCCNc1cc(-c2ccnc(Nc3cccc(Cl)c3)n2)ccn1 | 60.5 | 71.8 | 76.5 |
| COc1ccc2nccc([C@@H](O)CN3CCC(NC(=O)C(c4cc5ccccc5o4)N4CCN(c5ccccc5OC)CC4)CC3)c2c1 (some centres undefined) | 1.2 | 0.92 | -0.23 |
| O=C(Nc1cccc(CN2CCCN(Cc3ncc[nH]3)CC2)c1)c1cc2ccccc2s1 | 3.43 | 5.48 | 3.3 |
| COc1ccc(Cn2c(Nc3cccc(C(F)(F)F)c3)nc3cc(C(=O)NCCCN(C)C)ccc32)cc1Cl | 0.66 | 0.55 | -1.19 |
| Cc1cc(Nc2c(C(N)=O)cnc3cc(-c4ccoc4)ccc23)ccc1N1CCN(C)CC1 | -1.39 | -0.31 | -0.69 |
| O=C(Nc1cccc(-c2cccc(CN3CCCC3)c2)c1)c1cccc(Cl)c1 | 2.72 | 2.72 | 4.9 |
| C=C1N(C)c2cc([N+](=O)[O-])c(N)cc2C1(C)C | 0.68 | -0.1 | -1.11 |
| FC(F)(F)CNc1nc(Nc2ccc3ncccc3c2)nc2[nH]ccc12 | 21.8 | 17.9 | 8.14 |

| SMILES | inhibition [1] [%] | inhibition [2] [%] | inhibition [3] [%] |
| --- | --- | --- | --- |
| CNC(=O)c1cnc(Nc2ccc(OCC(O)CN(C)C)cc2)nc1Nc1cccc([N+](=O)[O-])c1 (centres undefined) | 3.44 | 3.59 | 3.56 |
| COc1ccc2c(c1)c(C1CCN(CCCCNC(=O)c3ccc(-c4ccc(C(F)(F)F)cc4)cc3)CC1)cn2C(C)C | -0.71 | 1.93 | 0.76 |
| O=C(/C=C/C=C/c1ccccc1)NCCCCCN1CCC(c2c[nH]c3ccccc23)CC1 | 3.2 | 4.23 | 1.69 |
| CC(CCc1ccccc1)NCC(O)c1cccc(C(F)(F)F)c1 (centres undefined) | 5.1 | 5.17 | 3.76 |
| CCCNCc1ccc(-c2ccc(CN(Cc3ccc4c(c3)OCO4)C(=O)Cc3cccnc3)cc2)nc1 | 23.9 | 15.2 | 10.2 |
| Cc1cc2nc(-c3cc(-c4cccc(NS(C)(=O)=O)c4)cnc3N)[nH]c2cc1C | 1.13 | 0.27 | 0.05 |
| CN1CCC(Oc2cc(CN3CC[C@H](NC(=O)c4ccc(Cl)c(Cl)c4)C3)ccc2I)C1 (some centres undefined) | -0.57 | 0.84 | 2.33 |
| Cc1cccc2nc(-c3ccc(-c4cccc(CNCCN(C)C)c4)cc3)[nH]c12 | 3.31 | 2.84 | 0.95 |
| O=S(=O)(Nc1cc2c(cc1O)CCN(C1CCC1)CC2)c1ccc(Oc2ccc(F)cc2)cc1 | 2.05 | 1.02 | 0.51 |
| CC1(C)NC(N)=NC(=N)N1OCCSCc1cc(Cl)sc1Cl | 6.6 | 7.38 | 2.82 |
| Cn1nc(-c2ccc(NC(=O)Nc3cc(C(F)(F)F)ccc3F)c(F)c2)c2cnc(NCCCN3CCOCC3)nc21 | 6.47 | 6.96 | 7.47 |
| CS(=O)(=O)c1ccc(CCNCc2ccc(-c3ccc(CNC4CCN(Cc5ccccc5)CC4)cc3)nc2)cc1 | -0.83 | -1.16 | -2.69 |
| CC(CN1CCN(C)CC1)C(=O)Nc1cccc(-c2cccc(-c3nc4ccccc4[nH]3)c2)c1 (centres undefined) | 4.45 | 4.44 | 2.44 |
| COc1ccc(NS(=O)(=O)c2ccc(C(=O)Nc3ccc(OC(F)(F)F)cc3)cc2)cc1N1CCN(CC2CC2)CC1 | 6.41 | 5.3 | 4.14 |
| CCC(C)NC(=O)CN1CN(c2ccccc2)C2(CCN(C(=O)c3ccc(C(C)(C)C)cc3)CC2)C1=O (centres undefined) | 3.34 | 2.77 | 1.7 |
| O=C(Nc1ccc(S(=O)(=O)N2CCCCC2)cc1)c1cc(-c2cc(Cl)ccc2O)n[nH]1 | 6.03 | 6.9 | 4.71 |
| COc1ccc(-c2ccc(NC(=O)c3ccc(C#N)cc3)cc2)cc1CN(C)CCN(C)C | 6.36 | 4.84 | 1.19 |
| CN1CCCN(Cc2ccc(-c3cccc(NC(=O)c4cccc(C#N)c4)c3)cc2)CC1 | 8.55 | 4.85 | 5.62 |
| N=C(N)c1ccc(Nc2nccc(Nc3nc(-c4ccccc4)cs3)n2)cc1 | 0.38 | 0.47 | -0.9 |
| Cc1c(C)n(Cc2ccccc2)c2ncnc(OC3CCN(CC(=O)NCC4CC4)CC3)c12 | 1.84 | 0.12 | 0.21 |
| N=C(N)NN=CC(=O)Nc1cc([N+](=O)[O-])cc([N+](=O)[O-])c1 | 8.23 | 7.12 | 6.66 |
| Cc1c(CCC#N)c(NCc2ccccc2)n2c(nc3ccccc32)c1C#N | 1.13 | 0.53 | -0.97 |
| Cn1c(N)c(C(=O)CSc2ncc(-c3ccc(F)cc3)n2Cc2ccccc2)c(=O)n(C)c1=O | 2.53 | 1.62 | 3.15 |
| CCC(C)c1ccc(NC(=O)Nc2ccnc3ccccc23)cc1 (centres undefined) | 2.93 | 6.23 | 2.25 |
| Cc1csc2nc(-c3ccccn3)nc(Nc3ccncn3)c12 | 1.73 | 3.39 | 1.79 |
| Cc1cccc(-c2nn(-c3ccccc3)c3[nH]c(=O)c(CN4CCSCC4)cc23)c1 | -2.69 | -2.03 | 1.18 |
